Screening results from PubChem BioAssay.
Most compounds without a hit are left out; they make up all but 19% or so of the library.
Chronic BCR inh – blocks chronic active B-cell receptor signaling. AID 493014. hit rate 0.05% among 340,000. Potency, µM (titrated, usually from 46.1 µM), without a hit: top-dose activity change, negative = inhibition, most hits filed as inhibitors. ABC-DLBCL IkBa-CBG/CBR reporter, luminescence ratio, 4 h; active = well fitted inhibition curve with a large enough effect in the signal ratio, with a control signal flat, not every such curve was filed as active; inconclusive = small, poorly fitted or top-dose-only effect, or effect the other way, or a change in a side signal; the % refers to the signal ratio;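 note: potency is the fitted concentration of half-maximal effect; plate controls were basal doxycycline-induced cells for no effect and cells given 10 µM MG132 for full effect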
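Compounds up to 46 uM were incubated four hours with TMD8 cells whose green CBG68 luciferase is fused to IkappaBalpha; red CBR luminescence normalised the signal, and concentration-effect curves were fitted to fusion, red and ratio data.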
IL-1B inflam inh – inhibitors of inflammasome signaling (IL-1 beta secretion) | THP-1 LPS/ATP IL-1B secretion, AlphaLISA, 16 h; active compounds read low | hit rate 4.7% among 360,000 | activity change, % at 57.5 µM | AID 743279; in the data active = activity change below about -50%; inconclusive = mostly about -30% to -49%; note: % is set by controls: 0 for no effect and ±100 for the full control effect
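THP-1 cells pretreated 1 hr with compounds (up to 57.5 uM final), then stimulated with LPS (250 ng/mL final) plus ATP (1.25 mM final); secreted IL-1B measured by AlphaLISA after 16 hr, decreased signal indicating inhibition.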
SW480 rereplic – DNA re-replication induction in SW480 cells; AID 624297; Potency, µM (series often up to 46.1 µM), for inactives: top-dose re-replication activation, actives largely listed as activators; SW480 DNA re-replication, Hoechst DNA content imaging, 48 h; hit rate 1.8% among 340,000; note: potency is the fitted concentration of half-maximal effect; % of control where 0% means no effect; nearly all actives have a fitted effect of over 55% in size
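Quantitative HTS format with DMSO vehicle controls; 48 hr drug incubation at 37 C, then 40 min Hoechst staining and scanning imager measurement at 405 nm excitation.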
TDP1 cell noCPT – qHTS for Inhibitors of human tyrosyl-DNA phosphodiesterase 1 (TDP1): qHTS in cells in absence of CPT; DT40 Tdp1-/- hTDP1 cells, no CPT, ATP luminescence, 48 h; Potency, µM (top dose mostly 46.2 µM), for the others: at the highest dose activity change, negative = growth inhibition, usual class: inhibitors; hit rate 15% among 420,000; AID 686978, 2013; note: potency is the fitted concentration of half-maximal effect; % is set by controls: 0 for no effect and ±100 for the full control effect; nearly all actives have a fitted effect of over 55% in size
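Compound effects on proliferation are scored in DT40 Tdp1-/-;hTDP1 cells in the absence of CPT. ATP levels (CellTiter-Glo luminescence) are recorded after a ≥48 hr, 37 °C incubation.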
DT40 TDP1 CPT – DT40-hTDP1 cell growth loss with CPT; chicken DT40 Tdp1-/-;hTDP1 cells + 20 nM CPT, ATP luminescence, 48 h; Potency, µM (series often up to 46.2 µM), without a hit: top-dose activity change, negative = growth inhibition, most hits filed as inhibitors; hit rate 12% among 420,000; AID 686979; note: potency is the fitted concentration of half-maximal effect; % is set by controls: 0 for no effect and ±100 for the full control effect; nearly all actives have a fitted effect of over 55% in size
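Chicken DT40 Tdp1-/- cells complemented with human TDP1, 400 cells/well, exposed to compounds plus 20 nM camptothecin for at least 48 h at 37 C; viability read as ATP content by CellTiter-Glo luminescence.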
MCF10A rerep – DNA re-replication induction in MCF 10a cells; hit rate 2.9% among 350,000; Potency, µM (top dose mostly 46.1 µM), for the others: top-dose activity, positive = re-replication, most hits filed as activators; MCF 10A DNA re-replication, Hoechst nuclear intensity, 48 h; note: potency is the fitted concentration of half-maximal effect; % of control where 0% means no effect; nearly all actives have a fitted effect of over 50% in size
The depositor's hits bear a star; i = inactive; ? = inconclusive; · = no result given; [ ] = remark or other dose. Unless noted, calls come from the whole dose curve; as a rule, active = well fitted curve in the direction sought with a large enough effect; inconclusive = small, poorly fitted or top-dose-only effect, or another doubt; inactive = no such curve, though single readings can be large; an effect the other way counts as inactive or inconclusive.

SMILES | Chronic BCR inh | IL-1B inflam inh | SW480 rereplic | TDP1 cell noCPT | DT40 TDP1 CPT | MCF10A rerep
O=C(NCc1nnc2c3ccccc3c(-c3ccccc3)nn12)c1ccc(Cl)cc1 | -1.1% | -96.6* | -4.3% | ? | ? | ?
COc1ccccc1C(=O)Nc1cccc(OCc2cc(=O)n3c(C)csc3n2)c1 | · | · | · | 23.1µM* | 16.4µM* | ·
Cc1cc(C)cc(C(=O)NCC(=O)N2CCN(C(c3ccccc3)c3ccccc3)CC2)c1 | 3.8% | -11.1 | ? | 18.4µM* | ? | 16.4µM*
CC(=O)c1c(C)[nH]c(C(=O)OCc2cccc(C)c2)c1C | ? | 15.4 | -10.1% | 13µM* | 16.4µM* | 19.0%
CC(Sc1ncnc2sc(-c3ccccc3)cc12)C(=O)NCC1CCCO1 (configuration not stated) | 9.7% | -25.6 | ? | 23.1µM* | ? | ?
COC(=O)c1ccc([N+](=O)[O-])c(CS(=O)(=O)c2ccc(Cl)cc2)c1 | -0.5% | 72.2 | 0.3% | 6.6% | -7.6% | 4.1%
Cc1ccccc1-n1c(CSC(=N)N)nc2ccccc2c1=O | -1.8% | 0.0 | ? | ? | 20.6µM* | ?
Cc1csc(SCC(=O)NC2CCS(=O)(=O)C2)n1 (configuration not stated) | 0.6% | -12.5 | -2.5% | ? | 13.4% | 0.3%
CCOc1ccc(OCC)c(NS(=O)(=O)c2cc(Br)cc3c2N(C(C)=O)C(C)C3)c1 (configuration not stated) | · | · | · | 13µM* | ? | ·
CCN(CC)CCCNC(=O)C(C)n1nc(C)n2c(cc3occc32)c1=O (configuration not stated) | · | · | · | -4.9% | -4.5% | ·
COc1ccc(N2CCN(C(=O)c3c(-c4ccccc4)noc3C)CC2)cc1 | ? | 0.0 | -2.0% | ? | ? | -2.0%
COC(=O)CCCC1=CC2=CC(=O)C(C)(OC(=O)c3cccs3)C(=O)C2=CN1CCc1c[nH]c2ccccc12 (configuration not stated) | 8.2% | 27.1 | 9.8%[9.22 µM] | -22.4% | -2.7% | -31.6%
COc1ccc(/C=C/C(=O)Nc2ccc3nc4c(c(Nc5ccc(OC)c(OC)c5)c3c2)CCCC4)cc1 | · | · | · | 4.61µM* | 3.66µM* | ·
C#CCOc1ccc(/C=C2\SC(=S)N(Cc3cccnc3)C2=O)cc1 | -2.0% | 6.2 | 14.6µM* | 4.61µM* | 3.26µM* | 20.6µM*
CC(C)CCNC(=O)C1(C)CCN1Cc1ccc2ccccc2c1 (configuration not stated) | · | -2.3 | · | 23.1µM* | ? | ·
CCCCn1c(SCC(=O)Nc2cc(C)on2)nc2ccccc2c1=O | 7.5% | -3.5 | -2.7% | -14.0% | ? | -6.9%
CCOC(=O)c1ccc(NC(=O)CN2C(=O)C(C)SC(C)C2=O)cc1 (configuration not stated) | 1.6% | 4.0 | 1.4% | -6.6% | -0.2% | 0.2%
CC1(C(=O)NCc2cccc3ccccc23)CCN1Cc1ccc(OC(F)(F)F)cc1 (configuration not stated) | · | -29.8 | · | ? | ? | ·
CC1CC(C)CN(C(=O)COC(=O)c2ccc(S(=O)(=O)N(C)c3ccccc3)cc2)C1 (configuration not stated) | 0.3% | 38.9 | -4.2% | ? | -26.1% | 1.1%
CCN(CC)c1nc2c(S(=O)(=O)c3cccc(Cl)c3)nnn2c2ccsc12 | · | · | · | 20.6µM* | 8.2µM* | ·
O=C1/C(=C/c2ccc(O)cc2)SC(=S)N1Cc1cccnc1 | -2.1% | -12.2 | 1.1% | -16.8% | -23.7% | 10.4%
COc1ccc(NC(=O)COc2ccccc2C)cc1S(=O)(=O)N1CCCCC1 | ? | -22.1 | 5.4% | 8.2µM* | ? | 8.6%
O=C1C2C3CC(C(Br)C3Br)C2C(=O)N1c1nccs1 (configuration not stated) | · | -1.9 | -10.3% | 2.5% | -4.8% | 2.0%
CC1=C(C(=O)Nc2ccccc2)C(c2cccnc2)n2nc(SCc3ccccc3Cl)nc2N1 (configuration not stated) | · | · | · | -8.5% | -16.1% | ·
O=C1CCCN2N=C(SCC(=O)Nc3cccc(F)c3)SC2=N1 | 6.6% | 2.9 | -9.9% | 13µM* | 20.6µM* | -5.0%
SMILES | Chronic BCR inh | IL-1B inflam inh | SW480 rereplic | TDP1 cell noCPT | DT40 TDP1 CPT | MCF10A rerep
CC(=O)c1c(C)[nH]c(C(=O)OCC(=O)Nc2cc(S(=O)(=O)N3CCCC3)ccc2Cl)c1C | ? | 75.4 | 54.4% | 23.1µM* | ? | -63.3%
Cc1cccc(N2CCN(C(=O)COc3noc4nc(C)cc(C)c34)CC2C)c1 (configuration not stated) | · | -10.8 | · | ? | ? | ·
CC1(C(=O)Nc2ccc3c(c2)OCO3)CCN1C(=O)Cc1ccc(-c2ccccc2)cc1 (configuration not stated) | · | -28.1 | · | 4.61µM* | 7.31µM* | ·
CC(NS(C)(=O)=O)C(c1cccs1)N1CCN(c2ccccc2)CC1 (configuration not stated) | -2.9% | -9.9 | -1.7% | -6.8% | -0.9% | 16.9%
CCN(CC)C(=O)[C@H]1CC(CC(=O)NCCN2CCOCC2)C(=O)N2CCc3c([nH]c4ccccc34)[C@]12C (some centres not stated) | -1.7% | -2.7 | 1.5% | -5.5% | -4.0% | 0.8%
O=S(=O)(/C=C/c1ccccc1)Oc1ccccc1 | 20.6% | -88.9* | ? | 16.4µM* | 25.9µM* | ?
Cc1onc(-c2ccccc2Cl)c1C(=O)OCC(=O)Nc1cccc(S(=O)(=O)N(C)C)c1 | ? | -2.0 | 9.3% | 16.4µM* | ? | 11.5%
O=C(c1ccnc(-n2cnnn2)c1)N1CCOc2ccc(C(O)CCc3ccccc3)cc2C1 (configuration not stated) | · | · | · | -18.8% | -28.7% | ·
O=C(Nc1ccc2c(c1)CCC2)C1CCCN(c2ncccn2)C1 (configuration not stated) | 5.1% | -18.3 | -3.0% | ? | -16.2% | 4.3%
O=C(Nc1ccc(F)cc1)c1cc(-c2ccncc2)nc2c(Cl)cccc12 | 6.4% | -11.2 | 20.1% | ? | ? | ?
